# Laboratory results as given in PubChem BioAssay (NCI).
# This is part of a sample that, as a whole, favours compounds with a hit. Of some 79,000 tested, about 15% had one in any assay. Values without a mark were called inactive. Calls of active or inactive are those of the source. Cut-off read from the data, not from the text of the source: active = growth inhibition above about 70%; inactive = the rest.
# Assays:
# [1] = NCI Yeast Anticancer Drug Screen. Data for the rad52 strain (AID 147);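 note: 0% = growth of vehicle-treated control cultures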; conditions: S. cerevisiae rad52 mutant growth inhibition, stronger effect = higher value
# How it was run: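 DNA repair-defective yeast; compound exposure; growth scored against vehicle controls.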
# [2] = NCI Yeast Anticancer Drug Screen. Data for the wt1 strain (AID 149);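 note: 0% = growth of vehicle-treated wt1 cultures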; conditions: S. cerevisiae wt1 strain (SPY 50644) growth inhibition, stronger effect = higher value
# How it was run: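 Each compound is tested on wt1 yeast and the loss of growth versus vehicle gives the inhibition value.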
# [3] = NCI Yeast Anticancer Drug Screen. Data for the rad50EPP+ strain (AID 151);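 note: 0% = growth of vehicle-treated control cultures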; conditions: S. cerevisiae rad50 mutant strain, stronger effect = higher value
# How it was run: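 rad50EPP+ yeast treated with test compounds. Readout: growth vs vehicle control.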
# [4] = NCI Yeast Anticancer Drug Screen. Data for the rad50 strain (AID 155);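 note: 0% = growth of vehicle-only cultures of the same strain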; conditions: S. cerevisiae rad50 strain growth inhibition, stronger effect = higher value
# How it was run: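 Vehicle-treated cultures provide the reference for the growth inhibition reported for compound-exposed, repair-deficient yeast.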
# [5] = NCI Yeast Anticancer Drug Screen. Data for the mec2-1 strain (AID 157); conditions: S. cerevisiae mec2-1 strain, stronger effect = higher value
# How it was run: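 Growth inhibition is read against vehicle-treated controls after compound exposure of the mec2-1 yeast strain, which is defective in DNA damage repair or cell cycle control.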
# [6] = NCI Yeast Anticancer Drug Screen. Data for the rad14 strain (AID 159);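 note: 0% = growth of vehicle-treated control cultures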; conditions: S. cerevisiae rad14 strain growth inhibition, stronger effect = higher value
# How it was run: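 Inhibition of growth is reported for a repair-deficient yeast mutant following compound treatment, calculated relative to cultures that received vehicle.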
# [7] = NCI Yeast Anticancer Drug Screen. Data for the sgs1 mgt1 strain (AID 161);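 note: 0% = growth of cultures given vehicle only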; conditions: S. cerevisiae sgs1 mgt1 strain, stronger effect = higher value
# How it was run: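 Growth of a repair-deficient yeast mutant was monitored after compound treatment and expressed as inhibition relative to vehicle-treated cultures.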
# [8] = NCI Yeast Anticancer Drug Screen. Data for the CLN2oe strain (AID 163);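 note: 0% = growth of vehicle-only control cultures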; conditions: S. cerevisiae CLN2oe strain, stronger effect = higher value
# How it was run: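 Compound-treated yeast; growth vs vehicle ctrl = % inhibition. Genetically altered strain (cell-cycle control).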
# [9] = NCI Yeast Anticancer Drug Screen. Data for the cln2 rad14 strain (AID 165);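 note: 0% = growth equal to vehicle treated cultures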; conditions: S. cerevisiae cln2 rad14 strain, stronger effect = higher value
# How it was run: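 Growth inhibition, relative to vehicle-treated controls, is the read-out. The test organism is a yeast strain with defined genetic alterations, cln2 rad14.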
# [10] = NCI Yeast Anticancer Drug Screen. Data for the bub3 strain (AID 167); conditions: S. cerevisiae bub3 mutant strain, stronger effect = higher value
# How it was run: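 Mutant yeast screening strain plus compound; vehicle-treated cultures serve as the 0% inhibition reference.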
# [11] = NCI Yeast Anticancer Drug Screen. Data for the wt2 strain (AID 169); conditions: S. cerevisiae wt2 strain growth inhibition, stronger effect = higher value
# How it was run: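 Compound exposure of yeast; growth compared with vehicle controls; inhibition reported.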
# [12] = NCI Yeast Anticancer Drug Screen. Data for the mlh1 strain (AID 171);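 note: 0% = growth of vehicle-treated control cultures of the same strain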; conditions: S. cerevisiae mlh1 strain growth inhibition, stronger effect = higher value
# How it was run: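 Compounds are applied to a genetically altered yeast strain, and its growth is compared with that of vehicle-treated cultures to give percent inhibition.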
# [13] = NCI Yeast Anticancer Drug Screen. Data for the sgs1 strain (AID 173);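 note: 0% = growth of vehicle-only control cultures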; conditions: S. cerevisiae sgs1 mutant, stronger effect = higher value
# How it was run: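 Compounds applied to genetically altered yeast; growth compared with vehicle-treated cultures to give % inhibition.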
# [14] = NCI Yeast Anticancer Drug Screen. Data for the mlh1 rad18 strain (AID 175); conditions: S. cerevisiae mlh1 rad18 strain growth inhibition, stronger effect = higher value
# How it was run: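 Cells of a genetically altered yeast strain, deficient in DNA damage repair, were treated with compound. Their growth was then compared with that of vehicle-treated cultures to give inhibition.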
# [15] = NCI Yeast Anticancer Drug Screen. Data for the rad18 strain (AID 177); conditions: S. cerevisiae rad18 mutant growth inhibition, stronger effect = higher value
# How it was run: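 Compounds are applied to a repair-deficient yeast strain, and growth is compared with that of vehicle-treated cultures to give percent inhibition.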
# [16] = at 5.0 µM (retest, dose inferred, filed as 0.5)
# [17] = at 50.0 µM (retest, dose inferred, filed as 5.0)
smiles,measurement,setting,value
CC1CN1C1=C(Cl)C(=O)C(N2CC2C)=C(Cl)C1=O (stereo unspecified),growth inhibition,[1]; at 1.2 µM,22%
same,growth inhibition,[1]; at 3.7 µM,40%
same,growth inhibition,[1]; at 11.0 µM,64%
same,growth inhibition,[1]; at 33.0 µM,97% (active)
same,growth inhibition,[1]; at 100.0 µM,97% (active)
same,growth inhibition,[2]; at 1.2 µM,0%
same,growth inhibition,[2]; at 3.7 µM,-4%
same,growth inhibition,[2]; at 11.0 µM,12%
same,growth inhibition,[2]; at 33.0 µM,81% (active)
same,growth inhibition,[2]; at 100.0 µM,97% (active)
same,growth inhibition,[3]; at 1.2 µM,8%
same,growth inhibition,[3]; at 3.7 µM,21%
same,growth inhibition,[3]; at 11.0 µM,47%
same,growth inhibition,[3]; at 33.0 µM,94% (active)
same,growth inhibition,[3]; at 100.0 µM,97% (active)
same,growth inhibition,[4]; at 1.2 µM,16%
same,growth inhibition,[4]; at 3.7 µM,27%
same,growth inhibition,[4]; [16],19%
same,growth inhibition,[4]; at 11.0 µM,79% (active)
same,growth inhibition,[4]; at 33.0 µM,97% (active)
same,growth inhibition,[4]; [17],95% (active)
same,growth inhibition,[4]; at 50.0 µM,46%
same,growth inhibition,[4]; at 100.0 µM,98% (active)
same,growth inhibition,[5]; at 1.2 µM,2%
same,growth inhibition,[5]; at 3.7 µM,1%
same,growth inhibition,[5]; [16],15%
same,growth inhibition,[5]; at 11.0 µM,6%
same,growth inhibition,[5]; at 33.0 µM,92% (active)
same,growth inhibition,[5]; [17],93% (active)
same,growth inhibition,[5]; at 50.0 µM,18.8%
same,growth inhibition,[5]; at 100.0 µM,98% (active)
same,growth inhibition,[6]; at 1.2 µM,22%
same,growth inhibition,[6]; at 3.7 µM,37%
same,growth inhibition,[6]; at 11.0 µM,50%
same,growth inhibition,[6]; at 33.0 µM,97% (active)
same,growth inhibition,[6]; at 100.0 µM,98% (active)
same,growth inhibition,[7]; [16],39%
same,growth inhibition,[7]; [17],96% (active)
same,growth inhibition,[7]; at 50.0 µM,69.3%
same,growth inhibition,[8]; at 1.2 µM,0%
same,growth inhibition,[8]; at 3.7 µM,-8%
same,growth inhibition,[8]; at 11.0 µM,-7%
same,growth inhibition,[8]; at 33.0 µM,27%
same,growth inhibition,[8]; at 100.0 µM,54%
same,growth inhibition,[9]; [16],-3%
same,growth inhibition,[9]; [17],82% (active)
same,growth inhibition,[9]; at 50.0 µM,10.3%
same,growth inhibition,[10]; at 1.2 µM,18%
same,growth inhibition,[10]; at 3.7 µM,15%
same,growth inhibition,[10]; [16],23%
same,growth inhibition,[10]; at 11.0 µM,29%
same,growth inhibition,[10]; at 33.0 µM,86% (active)
same,growth inhibition,[10]; [17],93% (active)
same,growth inhibition,[10]; at 50.0 µM,45.4%
same,growth inhibition,[10]; at 100.0 µM,95% (active)
same,growth inhibition,[11]; at 1.2 µM,-6%
same,growth inhibition,[11]; at 3.7 µM,3%
same,growth inhibition,[11]; at 11.0 µM,43%
same,growth inhibition,[11]; at 33.0 µM,96% (active)
same,growth inhibition,[11]; at 100.0 µM,98% (active)
same,growth inhibition,[12]; at 1.2 µM,-1%
same,growth inhibition,[12]; at 3.7 µM,-1%
same,growth inhibition,[12]; at 11.0 µM,24%
same,growth inhibition,[12]; at 33.0 µM,64%
same,growth inhibition,[12]; at 100.0 µM,97% (active)
same,growth inhibition,[13]; at 1.2 µM,22%
same,growth inhibition,[13]; at 3.7 µM,37%
same,growth inhibition,[13]; at 11.0 µM,78% (active)
same,growth inhibition,[13]; at 33.0 µM,97% (active)
same,growth inhibition,[13]; at 100.0 µM,97% (active)
same,growth inhibition,[14]; [16],59%
same,growth inhibition,[14]; [17],97% (active)
same,growth inhibition,[14]; at 50.0 µM,69.1%
same,growth inhibition,[15]; at 1.2 µM,92% (active)
same,growth inhibition,[15]; at 3.7 µM,96% (active)
same,growth inhibition,[15]; at 11.0 µM,96% (active)
same,growth inhibition,[15]; at 33.0 µM,97% (active)
same,growth inhibition,[15]; at 100.0 µM,97% (active)
Nc1nc(-c2ccccc2)c(-c2ccccc2)[se]1,growth inhibition,[1]; at 1.2 µM,3%
same,growth inhibition,[1]; at 3.7 µM,3%
same,growth inhibition,[1]; at 11.0 µM,0%
same,growth inhibition,[1]; at 33.0 µM,12%
same,growth inhibition,[1]; at 100.0 µM,28%
same,growth inhibition,[2]; at 1.2 µM,-2%
same,growth inhibition,[2]; at 3.7 µM,-1%
same,growth inhibition,[2]; at 11.0 µM,-1%
same,growth inhibition,[2]; at 33.0 µM,-2%
same,growth inhibition,[2]; at 100.0 µM,3%
same,growth inhibition,[3]; at 1.2 µM,-1%
same,growth inhibition,[3]; at 3.7 µM,7%
same,growth inhibition,[3]; at 11.0 µM,9%
same,growth inhibition,[3]; at 33.0 µM,18%
same,growth inhibition,[3]; at 100.0 µM,25%
same,growth inhibition,[4]; at 1.2 µM,7%
same,growth inhibition,[4]; at 3.7 µM,4%
same,growth inhibition,[4]; [16],7%
same,growth inhibition,[4]; at 11.0 µM,5%
same,growth inhibition,[4]; at 33.0 µM,16%
same,growth inhibition,[4]; [17],10%
same,growth inhibition,[4]; at 50.0 µM,51.1%
same,growth inhibition,[4]; at 100.0 µM,32%
same,growth inhibition,[5]; at 1.2 µM,-1%
same,growth inhibition,[5]; at 3.7 µM,1%
same,growth inhibition,[5]; [16],11%
same,growth inhibition,[5]; at 11.0 µM,0%
same,growth inhibition,[5]; at 33.0 µM,3%
same,growth inhibition,[5]; [17],10%
same,growth inhibition,[5]; at 50.0 µM,22.9%
same,growth inhibition,[5]; at 100.0 µM,7%
same,growth inhibition,[6]; at 1.2 µM,5%
same,growth inhibition,[6]; at 3.7 µM,3%
same,growth inhibition,[6]; at 11.0 µM,4%
same,growth inhibition,[6]; at 33.0 µM,13%
same,growth inhibition,[6]; at 100.0 µM,28%
same,growth inhibition,[7]; [16],10%
same,growth inhibition,[7]; [17],23%
same,growth inhibition,[7]; at 50.0 µM,86.2% (active)
same,growth inhibition,[8]; at 1.2 µM,3%
same,growth inhibition,[8]; at 3.7 µM,-1%
same,growth inhibition,[8]; at 11.0 µM,3%
same,growth inhibition,[8]; at 33.0 µM,8%
same,growth inhibition,[8]; at 100.0 µM,15%
same,growth inhibition,[9]; [16],11%
same,growth inhibition,[9]; [17],2%
same,growth inhibition,[9]; at 50.0 µM,-11.8%
same,growth inhibition,[10]; at 1.2 µM,-2%
same,growth inhibition,[10]; at 3.7 µM,-2%
same,growth inhibition,[10]; [16],3%
same,growth inhibition,[10]; at 11.0 µM,-3%
same,growth inhibition,[10]; at 33.0 µM,3%
same,growth inhibition,[10]; [17],1%
same,growth inhibition,[10]; at 50.0 µM,41.3%
same,growth inhibition,[10]; at 100.0 µM,5%
same,growth inhibition,[11]; at 1.2 µM,-10%
same,growth inhibition,[11]; at 3.7 µM,-9%
same,growth inhibition,[11]; at 11.0 µM,-14%
same,growth inhibition,[11]; at 33.0 µM,-9%
same,growth inhibition,[11]; at 100.0 µM,-10%
same,growth inhibition,[13]; at 1.2 µM,-18%
same,growth inhibition,[13]; at 3.7 µM,7%
same,growth inhibition,[13]; at 11.0 µM,11%
same,growth inhibition,[13]; at 33.0 µM,6%
same,growth inhibition,[13]; at 100.0 µM,32%
same,growth inhibition,[14]; [16],6%
same,growth inhibition,[14]; [17],10%
same,growth inhibition,[14]; at 50.0 µM,62.5%
same,growth inhibition,[15]; at 1.2 µM,5%
same,growth inhibition,[15]; at 3.7 µM,8%
same,growth inhibition,[15]; at 11.0 µM,6%
same,growth inhibition,[15]; at 33.0 µM,15%
same,growth inhibition,[15]; at 100.0 µM,51%
